HDAC3 inh – inhibitors of human histone deacetylase 3. O15379. recombinant HDAC3, fluorogenic peptide/trypsin coupled, fluorescence. inhibition, % at 8.3 µM. actives 0.15% (n = 320,000); in the data active = inhibition above about 26%, passing the limit was not always enough; inconclusive = no clear call, values can overlap the other calls
ALR inh – blocks human ALR sulfhydryl oxidase activity. P55789. purified ALR, DTT oxidation, H2O2 HRP-luminol luminescence. inhibition, % (concentration not given with the values). actives 3.8% (n = 290,000);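 active = mean replicate inhibition above about 79%, with every replicate also reaching it, limit read from the data; inconclusive = only one of the two criteria met; inactive = mean below limit and not every replicate reaching it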
GC-A act – GC-A (human) enzyme activation. P16066. HEK293 GC-A cells, cGMP TR-FRET, EC30 ANP; 0% at EC30 ANP, 100% saturating ANP. activation, % at 10 µM. actives 0.14% (n = 370,000); in the data active = activation above about 40%
NPR2 activator – GC-B (human) receptor activation. P20594. HEK293-GC-B cells, CNP EC30, cGMP TR-FRET; 0% at EC30 CNP, 100% saturating CNP. activation, % at 10 µM. actives 0.11% (n = 370,000);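 active = activation at 10 µM reaching about 35% in either raw or pattern-adjusted values, limit read from the data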
An asterisk follows results filed as active; ? = inconclusive; . = no result given. Only a selection was taken, and hits are over-represented in it overall.

SMILES | HDAC3 inh | ALR inh | GC-A act | NPR2 activator
Cc1[nH]c2ccccc2c1/C=N/NC(=S)NC(C)C | 16.0 | 99.5* | 11.7 | 16.3
CC1CCc2sc(-c3n[nH]c(=S)o3)cc2C1 (centres undefined) | -118.8 | 98.2* | 2.5 | 0.5
CN(C)c1ccc(C(=S)N2CCNCC2)cc1 | -0.6 | 99.4* | -1.3 | 3.1
O=C(NCc1cccnc1)c1ccc(Br)o1 | -0.3 | . | -4.5 | 2.3
COc1cccc(/C=C2\Oc3cc(OCC(=O)N4Cc5ccccc5C[C@H]4C(=O)O)ccc3C2=O)c1 | 9.2 | 98.5* | . | .
CCOc1cc(/C=C(\C#N)C(N)=O)ccc1OS(=O)(=O)c1ccccc1 | -0.6 | 97.9* | -2.4 | -4.0
O=C(CCN1CCc2ccccc2C(c2ccccc2)C1)c1ccc2c(c1)OCCO2 (centres undefined) | 6.6 | 97.4* | 0.0 | -9.8
Cc1cc(NC(=O)CSc2cn(CC(=O)N(C(C)C)C(C)C)c3ccccc23)no1 | 6.7 | 98.2* | 1.0 | 9.6
COc1ccc(C(=O)NNC(=S)NC(=O)c2cccc([N+](=O)[O-])c2)cc1 | 5.6 | 97.7* | -5.7 | 2.5
C[C@@H]1C=CCCO[C@]12C(=O)N(Cc1ccc(Br)cc1)c1cccc(Br)c12 | . | . | 6.2 | 6.9
Cc1cc(O)ccc1Nc1cc(-c2cccc(N)c2)ncn1 | . | . | 3.6 | 1.4
CCOC(=O)SC1=N/C(=C\c2ccc(N(C)C)cc2)C(=O)S1 | -0.2 | 84.2* | -6.2 | -4.0
O=C(CCl)NC(=O)NC12CC3CC(CC(C3)C1)C2 | -0.2 | 85.8* | 37.4 | -0.6
Cc1ccc(Nc2c([N+](=O)[O-])c(=O)oc3ccccc23)cc1 | 4.8 | -3.4 | -5.6 | -0.5
COc1ccc(-c2ccc3c(c2)O[C@H](CN(C)C(=O)Nc2ccccc2F)[C@@H](C)CN([C@H](C)CO)S3(=O)=O)cc1 | . | . | 0.3 | -4.5
Cc1oc(-c2ccccc2F)nc1CS(=O)(=O)CC(=O)NC1CCCC1 | 6.5 | 37.0 | -3.2 | 1.3
CC(=O)C1=C(O)C(=O)N(Cc2ccccc2)C1c1ccc(N(C)C)cc1 (centres undefined) | 2.6 | 95.7* | -2.5 | -8.4
O=C(Nc1ccc(Cl)cc1)NC1CCCCC1 | -9.9 | -9.1 | 0.8 | -1.7
Cc1nc(-c2cccs2)sc1C(=O)O | -8.6 | -3.4 | 3.1 | -6.8
Cn1nc(-c2ccc(Cl)cc2)c2cc(C(=O)N3CCOCC3)sc21 | -1.8 | 95.2* | 4.6 | 15.1
CN1c2ccccc2Sc2cc(N)ccc21 | -12.7 | 95.5* | -5.9 | -2.2
Cc1c(Nc2nc(-c3cccc([N+](=O)[O-])c3)cs2)c(=O)n(-c2ccccc2)n1C | 3.0 | 34.5 | 0.6 | -6.1
O=C(NC(=S)NCc1ccccc1)c1cccs1 | 4.1 | 37.2 | 0.6 | 5.9
O=c1c2ccccc2sn1-c1cc(S(=O)(=O)N2CCOCC2)ccc1N1CCCC1 | 26.9* | 27.1 | 3.4 | 13.2
NC(=S)NNc1ccc(Cl)c(Cl)c1 | 1.3 | . | 2.1 | -3.8
SMILES | HDAC3 inh | ALR inh | GC-A act | NPR2 activator
Nc1cc(S(=O)(=O)N2CCOCC2)ccc1N1CCCCC1 | 2.5 | 98.1* | 9.1 | 1.1
COc1ccc(S(=O)(=O)Cc2ccc(C(=O)N3CCN(c4ccccc4F)CC3)o2)cc1 | 5.6 | 13.1 | -0.4 | -18.4
CCN1C(=O)/C(=C2/Sc3ccccc3N2CC)S/C1=N\c1ncn[nH]1 | -3.7 | 98.2* | 14.2 | 9.3
O=C(O)CCc1nnc(SCC(=O)Nc2ccc(Cl)c(C(F)(F)F)c2)[nH]c1=O | -1.5 | 47.3 | 1.4 | -4.5
CC(=O)C1C(c2ccc(F)cc2)C2C(C)=NN=C2CC1(C)O (centres undefined) | 2.8 | 1.6 | -0.8 | 8.6
COc1ccc(-n2cnnc2SCCC#N)cc1 | 1.3 | -2.0 | 1.6 | 1.3
COc1ccc(CNc2ccc3c(c2)nc(C)n3C)cc1 | -5.1 | 89.2* | 0.5 | -4.5
CO/N=C(/CN1CCCCC1)c1ccc(Cl)cc1 | -6.6 | -10.9 | -5.7 | -2.9
CC(=O)Nc1ccc(S(=O)(=O)NC(C)C(=O)NCCc2ccc(F)cc2)cc1 (centres undefined) | 1.2 | 98.3* | -2.3 | -1.1
COc1ccc(CCNC(=O)c2[nH]c(C)c(C(C)=O)c2C)cc1OC | 0.4 | -2.9 | -0.6 | -6.4
COC(=O)[C@]12C[C@H](CC(=O)N3CCCCC3)C(=O)N(CCC3=CCCCC3)C1=C[C@H](C1CCCC1)O[C@@H]2C | . | . | -2.1 | 5.2
CCN(CCCNC(=O)C1CCN(S(=O)(=O)CC)CC1)c1ccccc1 | 6.6 | 98.6* | -2.9 | 0.6
CN(CC(=O)Nc1ccc(F)c(Cl)c1)S(=O)(=O)c1ccc2c(c1)n(C)c(=O)c(=O)n2C | 3.8 | 0.0 | 1.4 | -7.5
C=CCNc1nnnc2c1sc1nc(N3CCOCC3)c3c(c12)CCCC3 | -4.4 | -7.2 | 50.0* | 58.4*
O=C(CSc1nnc(CNC(=O)c2ccccc2)o1)Nc1ccc2c(c1)OCCO2 | -5.4 | 98.4* | 4.2 | 2.9
Cc1ccc(NC(=S)NNC(=O)c2c(Cl)c(C)nn2C)cc1 | 14.4 | 86.7* | 1.9 | 1.3
C[C@@H]1CN([C@H](C)CO)C(=O)CCCn2nncc2CO[C@H]1CN(C)Cc1ccc(C(F)(F)F)cc1 | . | . | 4.1 | 2.0
CC(=O)Nc1ccc(S[C@@H](CCN2CC[C@H](C(C)(C)C)CCC2=O)c2ccccc2)cc1 | 16.4 | 97.1* | -3.9 | 1.7
COc1cc(/C=C2\SC(=Nc3ccc(Cl)c(C(=O)O)c3)NC2=O)c(Br)c(Br)c1O | 5.9 | 98.1* | -0.9 | -5.9
CCOC(=O)c1ccc(NC(=O)CSc2nc3c(c(=O)n2CC)SC(C)C3)cc1 (centres undefined) | . | 98.6* | -5.0 | 2.6
Cn1cccc1C(=O)Nc1ccc(N2CCOCC2)cc1 | 1.6 | 96.8* | -4.0 | -0.5
CC1(C)CC(=O)C(=CN2CCOCC2)C(=O)C1 | 0.6 | -0.1 | -0.8 | 3.3
CC(C)CNc1nnnc2c1sc1nc(N3CCOCC3)c3c(c12)CCCC3 | . | . | 51.1* | 52.1*
C[C@H]1CN=C(Nc2ccccc2)N1CC1CCCCCC1 | -0.3 | -4.0 | -2.0 | -5.5
CCn1c2ccccc2c2cc(NC(=O)COC(=O)c3cccc(F)c3F)ccc21 | . | . | 0.3 | -10.3
SMILES | HDAC3 inh | ALR inh | GC-A act | NPR2 activator
O=C(COc1ncnc2ccccc12)c1ccc2c(c1)OCCO2 | 9.3 | -2.6 | 1.1 | -7.0
Cc1[nH]c2c(Br)cccc2c1[C@H]1[C@@H](CC#N)C1(C)C | 15.2 | 3.7 | -4.6 | -3.1
CC1CCN(CCCNC(=O)c2ccc3c(Cl)c4c(nc3c2)CCCC4)CC1 | ? | 90.0* | 0.3 | -11.1
O=C(NNc1ccc([N+](=O)[O-])cc1)C1CC1c1ccccc1 (centres undefined) | 10.8 | 52.8 | -1.3 | 2.5
CCOc1cccc(/C=C(/C#N)c2nc3ccccc3[nH]2)c1OCC(=O)O | ? | 97.8* | 3.0 | 1.2
CC(CSc1nc2ccccc2s1)Cn1c(N2CCCC2)nc2c1c(=O)[nH]c(=O)n2C (centres undefined) | 8.5 | 98.5* | -5.5 | -1.2
Cn1c(=O)[nH]c(=O)c2c1nc(Br)n2CC(O)COCc1ccccc1 (centres undefined) | 2.3 | 91.0* | 1.4 | -0.6
